From PubChem BioAssay
Hits are enriched below; roughly 3.3% of the tested compounds scored in any of these assays.
USP1 inh – blocks the human USP1/UAF1 deubiquitinase complex. AID 743255. recombinant USP1/UAF1, Ub-Rhodamine cleavage fluorescence. O94782. Potency, µM (top dose mostly 57.1 µM), without a hit: top-dose activity change, negative = inhibition, actives largely listed as inhibitors. hit rate 0.23% among 390,000; also: potency is read from the fitted curve at half-maximal effect; nearly all actives have a fitted effect of over 60% in size
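1 nM enzyme complex + cpd, 15 min RT; start with Ub-Rho 150nM final; kinetic fluorescence ex 480/em 540, 6 reads q60 s. Buffer 50mM HEPES pH 7.8, 0.5mM EDTA, 0.1 mg/ml BSA, 1mM TCEP, 0.01% Tween-20.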
PI5P4K alpha inh – inhibitors of human PI5P4K alpha. PI5P4Kalpha enzyme, ADP-Glo luminescence, 60 min; stronger effect = lower value. max response, %. hit rate 1.2% among 330,000. AID 652105; active = max response of -50% or lower; inconclusive = between -30% and -50%; inactive = -30% or higher; also: value at the top dose of about 77 µM
Target sequence (P48426 whole entry, looked up): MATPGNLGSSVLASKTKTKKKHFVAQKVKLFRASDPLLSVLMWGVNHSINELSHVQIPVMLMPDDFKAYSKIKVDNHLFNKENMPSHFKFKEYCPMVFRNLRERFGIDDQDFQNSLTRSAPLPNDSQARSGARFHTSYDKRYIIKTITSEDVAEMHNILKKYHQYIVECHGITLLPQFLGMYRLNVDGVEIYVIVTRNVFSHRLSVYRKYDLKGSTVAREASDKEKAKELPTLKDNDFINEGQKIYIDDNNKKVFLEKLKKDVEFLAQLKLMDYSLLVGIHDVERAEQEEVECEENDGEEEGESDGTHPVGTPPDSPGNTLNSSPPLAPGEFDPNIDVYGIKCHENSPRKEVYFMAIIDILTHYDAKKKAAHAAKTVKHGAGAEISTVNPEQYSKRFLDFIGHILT
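Compounds were pin-transferred onto PI5P4Kalpha and substrate in HEPES pH 7.4 buffer with EGTA, CHAPS and 5% DMSO. ATP (5 microM final) started the reaction, which ran 60 minutes at room temperature before ADP-Glo detection.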
PLK1 PBD block – PLK1 (human) polo-box domain binding inhibition | P53350 | Plk1 PBD binding of FITC phosphopeptide, fluorescence polarization | Potency, µM, without a hit: max response, negative = inhibition, hits mostly inhibitors | hit rate 2.8% among 360,000 | AID 720504; also: potency is read from the fitted curve at half-maximal effect; series mostly up to about 57 µM; nearly all actives have a fitted effect of over 65% in size
USP2a block – USP2a (human) protease inhibition; O75604; USP2 core, Ub-CHOP2 coupled fluorogenic reporter, 485/531; Potency, µM (doses to about 38.3 µM), for inactives: top-dose activity change, negative = inhibition, hits mostly inhibitors; hit rate 0.01% among 330,000;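 also: potency is read from the fitted curve at half-maximal effect; plate controls were DMSO wells for no effect and full inhibition by NEM control for full effect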
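Deubiquitinase activity read as fluorescence (485/531 nm) after Ub-CHOP2 cleavage activates the enterokinase reporter on its substrate; USP2 core 10nM, Ub-CHOP2 and substrate 25nM each, 30min compound preincubation then 60min RT; data normalized to NEM, curves fitted.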
WRN helicase inh – blocks human WRN helicase; Potency, µM (titrated, usually from 114 µM), for the others: at the highest dose activity change, negative = inhibition, actives largely listed as inhibitors; AID 651768; WRN helicase unwinding, fluorescent forked duplex, kinetic; Q14191; hit rate 0.46% among 360,000; also: potency is read from the fitted curve at half-maximal effect; nearly all actives have a fitted effect of over 55% in size
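Kinetic red-fluorescence monitoring (525/598 nm) tracks WRN helicase activity after 100 nM fluorophore-quencher forked duplex and 2 mM ATP are added to 20 nM enzyme pretreated 15 min at room temperature with compound.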
Active calls of the source: *; ? = inconclusive; . = no result given; [ ] = dose if it differs, or a comment. Unless noted, calls follow the shape of the dose curve; as a rule, active = well fitted curve in the direction sought with a large enough effect; inconclusive = small, poorly fitted or top-dose-only effect, or another doubt; inactive = no such curve, though single readings can be large; an effect the other way counts as inactive or inconclusive. Unless noted, % is scaled to controls: 0 for no effect and ±100 for the full control effect.

SMILES | USP1 inh | PI5P4K alpha inh | PLK1 PBD block | USP2a block | WRN helicase inh
Cc1nn(CC(=O)NC2CCCCC2)c(=O)c2cc3cc(F)ccc3n12 | -20.8% | . | . | . | .
CCC(=O)N(C)CCc1cc2c(c(OC)c1/C=N/NC(=O)c1ccc(Br)cc1)OCO2 | -18.6% | 0.8 | 23.8µM* | 1.2% | -5.4%
O=C1c2cccc3c(O)ccc(c23)C(=O)N1Cc1ccco1 | 28.2µM* | ? | 4.74µM* | ? | ?
Cc1ccc(C(=O)N2CCc3cc(CNC(=O)c4ccccc4F)ccc32)cc1 | -13.5% | . | . | . | .
Cc1ccc(OCC(=O)Sc2ccc(C)cc2)cc1 | -15.6% | 22.7 | 5.97µM* | 3.3% | -27.1%
Cc1ccc(-n2cc3c(c2-c2ccccc2Br)c(=O)n(C)c(=O)n3C)cc1N | -2.2% | . | . | . | .
CC1(C)Nc2ccc(O)cc2-c2c1ssc2=S | -25.2% | ? | 26.7µM* | 2.2% | -10.4%
CC(C)c1ccc(NC(=O)C2CCCN(S(=O)(=O)c3cccc4nsnc34)C2)cc1 (centres undefined) | -3.3% | . | . | . | .
Oc1ccc(-c2cn3c(n2)SCC3)cc1 | 7.1% | -17.0 | -10.0% | 2.4% | 3.3%
O=C(NCc1ccco1)c1cccnc1-c1nc2ccccc2s1 | -9.0% | ? | 23.8µM* | -0.8% | ?
C#CCOCCOCCOCCNc1nc(N2CCN(C(=O)CCCCCCCCCCNC(=O)[C@H](CCCCN)n3cc(CCO)nn3)CC2)nc(N2CCN(C(=O)CCCCCCCCCCNC(=O)[C@@H]([C@H](C)O)n3cc(C)nn3)CC2)n1 | ? | -84.0* | -9.4% | -27.2% | 17.7%
CSc1ccc(C(=S)N2CCN(Cc3ccccc3)CC2)cc1 | -10.2% | -0.1 | 21.2µM* | 4.4% | -10.7%
COc1ccc(CCNC(=O)CC2SC(N)=NC2=O)cc1OC (centres undefined) | -15.9% | 2.3 | 21.2µM* | 0.1% | 1.6%
CCOc1ccc(-c2c(C)nn3c(-c4ccccc4)c(C(=O)NCCOC)cnc23)cc1OCC | -25.8% | . | . | . | .
CC(C)(C)OC(=O)N1CCC(c2c(C(=O)NC3CCCCC3)cnn2-c2cccc(Cl)c2)CC1 | -16.1% | . | . | . | .
O=C(O)Cn1c(-c2ccccc2)nc2ccccc21 | -19.2% | -4.6 | 26.7µM* | 0.5% | -0.4%
O=C(CCSc1nnc2scc(-c3ccccc3)n12)NCc1ccc2c(c1)OCO2 | -10.8% | -1.1 | -5.4% | 0.4% | -8.8%
COc1ccc(CN2CN(S(=O)(=O)c3ccccc3)c3nc4ccccc4nc32)cc1 | -15.4% | 2.7 | 2.8% | 0.1% | -3.6%
COC(=O)C1=C(C)N(Cc2ccc(OC)c(OC)c2)C(=O)C1 | -15.3% | -5.2 | 21.2µM* | 1.3% | 4.7%
Cn1c(NCCCCO)nc2c1c(=O)n(Cc1ccc(Cl)cc1)c(=O)n2C | -24.9% | . | . | . | .
Cc1ccc(CN(C(=O)c2ccc([N+](=O)[O-])cc2)C2CCS(=O)(=O)C2)o1 (centres undefined) | -12.4% | -25.0 | 3.77µM* | -0.4% | -0.7%
NNc1nccc(Nc2ccccc2C(=O)O)n1 | -10.9% | -54.5* | -7.9% | 3.9% | ?
COc1ccc(NC(=O)N(CCC(C)C)C(C)c2cccs2)c(OC)c1 (centres undefined) | -2.9% | . | . | . | .
CCn1c(CN2CCOCC2)nc2cc(NC(=O)c3ccc([N+](=O)[O-])cc3)ccc21 | -15.3% | . | . | . | .
C=CCn1c(SCc2ccc(Cl)cc2)nc2c1c(=O)[nH]c(=O)n2C | -20.0% | -7.6 | -14.0% | -8.1% | -19.3%[57.1 µM]
SMILES | USP1 inh | PI5P4K alpha inh | PLK1 PBD block | USP2a block | WRN helicase inh
CC(=O)Nc1c2c3c(cccc3n(C)c1=O)C(=O)c1ccccc1-2 | -14.2% | -3.2 | -19.8% | 7.8% | 4.4%
Cc1c(-c2nc(-c3ccc4c(c3)[nH]c(=O)n4C)no2)cccc1[N+](=O)[O-] | -17.8% | . | . | . | .
O=C(OCCN1C(=O)c2cccc3c(N4CCOCC4)ccc(c23)C1=O)c1cccc(Cl)c1 | ? | 13.7 | 21.2µM* | 10.0% | -5.1%
COc1cc(N(C(C)=O)c2ccc(O)cc2)c2ncccc2c1 | -11.6% | -11.0 | 3.3% | . | -4.2%
CCC(C)NC(=O)Cn1c(=O)n(-c2ccc(OC)c(OC)c2)c(=O)c2ccccc21 (centres undefined) | -13.3% | . | . | . | .
Oc1c(Cl)cc(Cl)cc1C=Nc1ccc(Br)cc1 | ? | -54.6* | -18.3% | 1.9% | -27.8%
CCCCN=C1NN=C(c2ccc3c(c2)OCCO3)CS1 | -21.9% | -1.6 | -8.0% | 0.0% | -3.9%
Oc1c(Br)cc(/C=N/n2c(-c3ccccc3)n[nH]c2=S)cc1Br | -15.6% | -92.4* | ? | 0.5% | ?
COc1ccc(/C=C\c2nc(O)c([N+](=O)[O-])c(=O)[nH]2)cc1O | -12.7% | -74.1* | 1.7% | 4.8% | ?
Cc1ccc(Cl)cc1NC(=O)Cn1cc(S(=O)(=O)Cc2ccccc2Cl)c2ccccc21 | -3.4% | . | . | . | .
COc1cc(Cl)c(NS(=O)(=O)c2ccc(-c3ccc(=O)[nH]n3)o2)c(OC)c1 | -13.5% | -3.0 | -14.8% | -0.1% | 1.0%
CNC(=S)N/N=C/c1ccc(N(C)C)cc1 | -12.2% | -2.9 | -9.5% | 1.3% | -20.9%
Cc1cc(OCCn2cnc3ccccc3c2=O)cc(C(C)C)c1 | -8.2% | -10.8 | 21.2µM* | 2.6% | 0.3%
CN1C(=O)C2(OCC(COc3ccc(Cl)cc3)O2)c2ccccc21 (centres undefined) | -16.7% | . | -1.4% | 0.4% | -13.9%
COC(=O)NC1CCC(NC(=O)OC)CC1 (centres undefined) | -10.3% | -7.5 | 26.7µM* | -2.4% | -4.5%
Cc1cc(C)c(C(=O)CSc2nnc(N)s2)cc1C | -30.4% | -28.8 | 9.47µM* | 0.4% | 6.4%
Cc1c(Cl)cccc1NC(=O)c1ncn(-c2ccccc2)n1 | -10.2% | . | . | . | .
CN(C(=O)Cn1c(=O)n(CCC(=O)NCc2ccc3c(c2)OCO3)c(=O)c2sccc21)c1ccccc1 | -9.0% | . | . | . | .
CCc1cccc(C)c1NC(=O)CN1C(=O)C2(SCC(=O)N2c2cccc(F)c2)c2ccccc21 (centres undefined) | -10.4% | . | . | . | .
CC(=O)Nc1ccc(SC(C)C(=O)NC(N)=O)cc1 (centres undefined) | -17.6% | . | 23.8µM* | -1.7% | 9.6%
Clc1ccc(N2CCN(Cc3ccco3)CC2)cc1 | -2.4% | 3.2 | -14.3% | -1.8% | -10.1%
O=[N+]([O-])c1cc(C(F)(F)F)ccc1Sc1nccn1Cc1ccccc1 | -14.2% | 2.0 | -12.3% | -2.7% | 3.5%
Cc1ccc2nc(NC(=O)CSc3nc4c(c(=O)n3C)SC(C)C4)sc2c1 (centres undefined) | -5.8% | -20.4 | 26.7µM* | -1.4% | -9.9%
CC(C)Oc1ccc(C(=O)N/N=C/c2ccc(-c3ccc(S(=O)(=O)Nc4ncccn4)cc3)o2)cc1 | ? | ? | ? | 0.2% | 50.1µM*
